High-throughput results as filed in PubChem.
Only some compounds are listed: those with a hit (about 19% of all), similar ones and a draw of the others.
HT1080NT lethal – kills 2HG-producing HT-1080-NT fibrosarcoma cells; HT-1080-NT fibrosarcoma viability, CellTiter-Glo ATP luminescence, 48 h; Potency, µM (highest dose often 46.1 µM), for the others: at the highest dose activity, negative = less viability, hits mostly cytotoxic; 1.6% of 360,000 active;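 further: NT is the 2HG producing partner of a matched IDH1 knockdown line; potency means the concentration at half of the fitted maximal effect; 0% = DMSO-treated cells and -100% = media-only wells without cells; nearly all actives have a fitted effect of over 55% in size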
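Luminescent CellTiter-Glo readout after 48 hours of compound exposure at 37 degrees C defined viability of HT-1080-NT cells. Activity was normalized to DMSO wells and cell-free media wells; concentration-response curves were fitted and assigned curve classes.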
TDP1 cell noCPT – qHTS for Inhibitors of human tyrosyl-DNA phosphodiesterase 1 (TDP1): qHTS in cells in absence of CPT; AID 686978, 2013; Potency, µM (highest dose often 46.2 µM), without a hit: at the top dose activity change, negative = growth inhibition, most hits filed as inhibitors; 15% of 420,000 active; DT40 Tdp1-/- hTDP1 cells, no CPT, ATP luminescence, 48 h; further: potency means the concentration at half of the fitted maximal effect; nearly all actives have a fitted effect of over 55% in size
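Chicken DT40 Tdp1-/- cells complemented with human TDP1, screened without camptothecin (DMSO vehicle only), 400 cells/well. Compounds pin-transferred, cells incubated at 37 °C for at least 48 hr. Growth read as ATP-dependent luminescence (CellTiter-Glo, 30 min at RT).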
HT1080 IDH1KD tx – kills HT-1080 cells with IDH1 knockdown. AID 686971. 2% of 360,000 active. HT-1080 IDH1 knockdown viability, ATP luminescence, 48 h. Potency, µM (highest dose often 46.1 µM), for the others: at the highest dose activity, negative = toxicity, usual class: cytotoxic;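 further: potency means the concentration at half of the fitted maximal effect; 0% = DMSO wells and -100% = cell-free medium wells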
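% activity derives from luminescence (CellTiter-Glo), normalised to DMSO and no-cell wells. HT-1080-IDH1KD cells, 750/well, had 48 h compound exposure at 37 °C.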
IL-1B inflam inh – inhibitors of inflammasome signaling (IL-1 beta secretion); THP-1 LPS/ATP IL-1B secretion, AlphaLISA, 16 h; hits give low values; activity change, % at 57.5 µM; 4.7% of 360,000 active; AID 743279; in the data active means activity change below about -50%; inconclusive means mostly about -30% to -49%
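Secreted IL-1B measured by AlphaLISA bead assay after 16 h compound exposure of THP-1 cells; compounds (final up to 57.5 uM) added 1 h before LPS (250 ng/mL) and ATP (1.25 mM) stimulation; lower signal means less secretion.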
DT40 TDP1 CPT – DT40-hTDP1 cell growth loss with CPT. Potency, µM (titrated, usually from 46.2 µM), for inactives: at the top dose activity change, negative = growth inhibition, actives largely listed as inhibitors. 12% of 420,000 active. chicken DT40 Tdp1-/-;hTDP1 cells + 20 nM CPT, ATP luminescence, 48 h; further: potency means the concentration at half of the fitted maximal effect; nearly all actives have a fitted effect of over 55% in size
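Cell growth measured by CellTiter-Glo luminescence after a minimum 48 h, 37 C compound exposure with 20 nM CPT in Tdp1-knockout DT40 cells stably expressing hTDP1, seeded 400/well; qHTS titration format.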
* hit, by the source's call; i = inactive; ? = inconclusive; . = no result given; [ ] = dose if it differs, or a comment. Unless noted, the call rests on the fitted dose curve; in most records, active means well fitted curve in the direction sought with a large enough effect; inconclusive means small, poorly fitted or top-dose-only effect, or another doubt; inactive means no such curve, though single readings can be large; an effect the other way counts as inactive or inconclusive. Unless noted, on the % scale 0 is the no-effect control and ±100 the full control effect.

SMILES | HT1080NT lethal | TDP1 cell noCPT | HT1080 IDH1KD tx | IL-1B inflam inh | DT40 TDP1 CPT
Cc1ccc(C(=O)N2CC(=O)Nc3ccc(F)cc3C2c2ccccc2)cc1[N+](=O)[O-] (configuration not stated) | -14% | 21µM* | -21% | 0 | 18µM*
CCCn1c(SCC(=O)Nc2cccc(S(=O)(=O)N(C)C)c2)nc2ccccc2c1=O | ? | ? | ? | -27 | ?
CCn1c(CCCOc2ccc(Cl)cc2Cl)nnc1SCC(=O)Nc1cc(F)ccc1C | ? | ? | ? | -59* | ?
COC(=O)C(C(=O)OC)C1CCCCC1NS(=O)(=O)c1ccc(C)cc1 (configuration not stated) | 0% | -19% | 14% | 14 | -22%
COc1ccc(/C=C2\SC(=O)N(CCNC(=O)Cn3cnnn3)C2=O)cc1 | 8% | -13% | -5% | -28 | -25%
COc1ccccc1CN(C(=O)CCl)C(C(=O)NC1CCCCC1)c1ccncc1 (configuration not stated) | 7% | 3% | 4% | 5 | 17%
COc1cccc(NC(=O)NCc2ccccc2Cl)c1 | -2% | -31% | 8% | -8 | -13%
O=C(CSc1ncn(-c2ccccc2)n1)Nc1nc2c(s1)CCCC2 | 1% | ? | -10% | 7 | ?
COc1ccc(C(=O)NN(C)c2nc(-c3ccccc3)nnc2C(F)(F)F)cc1 | 14% | 16µM* | 9% | -5 | ?
CC(=O)N1c2ccc(S(=O)(=O)N3CCC(C(=O)Nc4cccc(Cl)c4C)CC3)cc2CC1C (configuration not stated) | . | 23µM* | . | . | 15µM*
COc1ccc(OC)c2sc(N(CCN(C)C)C(=O)c3ccc4ccccc4c3)nc12 | 11% | ? | -4% | -27 | ?
COc1ccccc1C1CN(CCNC(=O)c2cscn2)Cc2ccccc2O1 (configuration not stated) | . | ? | . | . | 13%[9.04 µM]
COc1ccc(S(=O)(=O)c2cnc3ccccc3n2)cc1 | ? | ? | ? | -58* | ?
NC1=NC[C@H](Cc2ccccc2)N1CC1CCCCC1 | -6% | 12µM* | 0% | -13 | 10µM*
COc1ccccc1NC(=O)CSc1nnc(CC(=O)Nc2ccccc2)n1C | 4% | -8% | 9% | -50* | -30%
Cc1cc(C)c(C(O)c2ncc(-c3ccccc3F)[nH]2)c(C)c1 (configuration not stated) | ? | ? | ? | -20 | 15µM*
CCOc1cccc(-c2nnc3n2N=C(c2cc(OC)ccc2OC)CS3)c1 | -30% | 8.2µM* | -29% | -25 | ?
COc1ccc(-c2cc(C(=O)Nc3ccc(S(=O)(=O)Nc4onc(C)c4C)cc3)c3ccccc3n2)cc1OC | -3% | -5% | 6% | 9 | 9%
Cc1ncc2c(c1CNC(=O)c1ccc3c(c1)OCO3)CCN(C(=O)c1coc3c1C(=O)CCC3)C2 | . | -16% | . | . | 12%[9.04 µM]
Cc1occc1C(=O)N1CCN(c2ccccc2)CC1 | 0% | 0% | 5% | 2 | -24%
COc1ccccc1C1CN(Cc2cccc3nccnc23)Cc2ccccc2O1 (configuration not stated) | . | -6% | . | . | -11%[9.04 µM]
COc1ccc(C2/C=C\CN(C(=O)Nc3ccc(C(F)(F)F)cc3)CC(=O)N2Cc2ccc(F)cc2)cc1 (configuration not stated) | ? | 13µM* | ? | 0 | 15µM*
COc1ccc(OC)c(C(=O)NC(CC(N)=O)c2ccc(N3CCN(c4ccc(F)cc4)CC3)c([N+](=O)[O-])c2)c1 (configuration not stated) | -4% | -25% | -6% | -3 | ?
Cc1ccccc1OCCC(=O)N1CCN(S(=O)(=O)c2ccc(Br)cc2)CC1 | -11% | 23µM* | -13% | -13 | ?
COC(=O)c1c(-c2ccccc2)csc1NC(=O)c1ccco1 | 0% | -18% | 15% | -16 | 3%
SMILES | HT1080NT lethal | TDP1 cell noCPT | HT1080 IDH1KD tx | IL-1B inflam inh | DT40 TDP1 CPT
Cc1cccc(C)c1-n1nnnc1-c1nc2cc(Br)ccc2[nH]c1=O | -1% | -29% | 0% | -4 | ?
Cc1ccc(C(=O)OC(C)C(=O)NC2CCCCC2C)cc1S(=O)(=O)N1CCCCC1 (configuration not stated) | 13% | ? | 0% | 23 | 18µM*
COc1cccc(N2CCN(c3ccc4nnc(CCC(=O)Nc5cccc(C(C)=O)c5)n4n3)CC2)c1 | 14% | ? | 6% | 24 | 16µM*
N#CC(Sc1ccccn1)c1ccc(Cl)cc1Cl (configuration not stated) | -3% | -29% | -25% | -30 | -12%
CCOC(=O)Cc1csc(NC(=O)c2ccc(N3CCOCC3)cc2[N+](=O)[O-])n1 | -1%[9.24 µM] | ? | -1% | -22 | 23µM*
O=C(COC(=O)COc1ccc(Cl)cc1Br)NC1CC1 | -5% | -2% | -8% | 14 | -11%
O=c1ccc2ccc(O)cc2o1 | 0% | -30% | ? | 44 | -20%
NC(=O)c1ccc[n+](CC(=O)c2ccc(NC(=O)c3ccccc3)cc2)c1 | -2% | -10% | 2% | -27 | 2%
CCc1ccccc1N(C(=O)c1snc(C(N)=O)c1N)C(C(=O)NCC1CCCO1)c1c[nH]c2ccccc12 (configuration not stated) | ? | 21µM* | ? | -24 | ?
COc1ccc(C2=C(C)C(=O)N(Cc3ccc(C(=O)NC(C)c4ccccc4)cc3)S2(=O)=O)cc1 (configuration not stated) | . | -20% | . | . | -12%
CCC(C)[C@H](NC(=O)C1(c2ccccc2)CCN(C(=O)OC(C)(C)C)CC1)C(=O)N[C@@H](C(=O)O)c1ccccc1 (some centres not stated) | 1% | 12% | 3% | 8 | 10%
Cc1[nH]c2ccccc2c1SCc1nnc(SCc2ccccc2)n1C | -15% | ? | ? | -57* | -15%
O=C(CCN1CCCCO1)N1CCCC(Nc2cccc(F)c2)C1 (configuration not stated) | 14% | 2% | 13% | 25 | -4%
CCN(CC)S(=O)(=O)c1cccc(NC(=O)C(=O)c2c(-c3ccccc3)cc3ccccn23)c1 | 0% | 23µM* | -1% | 29 | ?
Cc1c(C(=O)N/N=C/c2cccs2)nnn1-c1nonc1N | -5% | -3% | -13% | 7 | 11%
O=C(CN1CCCC1)Nc1ccc(Cl)cc1C(F)(F)F | 0% | ? | 2% | -11 | 23µM*
CC(O)(c1cccnc1)c1nc(-c2cccc(C#N)c2)cs1 (configuration not stated) | 6% | 15µM* | 1% | 11 | 16µM*
N=c1n(CCN2CCOCC2)c2ccccc2n1CC(=O)c1ccc(Cl)c(Cl)c1 | -23% | 18µM* | ? | -7 | ?
CCOC(=O)c1c(C)oc2nc(C)nc(NCC3CCN(Cc4ccc(F)cc4)CC3)c12 | . | ? | . | . | -29%
